Common to all, as to assay: DAPPL (digital affinity profiling via proximity ligation, sequencing); 10 mM Tris-HCl pH 7.5, 50 mM NaCl, 1 mM DTT, 4% glycerol, room temperature, 30 min; GST-TFs on glutathione beads, 16-mer random dsDNA library, 0.1% formaldehyde crosslink after washing; high values mean tight binding
In assay [1] the target is T1, FEV (Homo sapiens, UniProt Q99581 1-238).
T1 sequence: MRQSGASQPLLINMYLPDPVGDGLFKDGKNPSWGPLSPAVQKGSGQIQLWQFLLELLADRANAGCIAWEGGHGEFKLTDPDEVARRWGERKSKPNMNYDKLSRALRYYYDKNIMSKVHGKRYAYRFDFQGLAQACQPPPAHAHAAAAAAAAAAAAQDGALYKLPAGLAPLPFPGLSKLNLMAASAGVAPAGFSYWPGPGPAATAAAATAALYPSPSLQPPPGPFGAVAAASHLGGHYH
To be noted: protein: recombinant; tags: N-terminal GST; dsDNA, one strand shown. An outline of the steps: (§1)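 In yeast, human transcription factors were expressed with a GST fusion, then pulled down on glutathione beads and given DNA barcodes. Pooled with a tag-only sample, they were exposed to 200 nmole of a 16-mer random double-stranded DNA library (Tris/NaCl/DTT/glycerol buffer, room temperature, 30 min), washed, crosslinked with 0.1% formaldehyde, proximity-ligated using BsaI/T4 ligase for 1 h at 37 °C, PCR-amplified and read on an Illumina NextSeq500. Each hexamer's frequency of reads for a factor, divided by the matching frequency for the tag-only sample, gives the binding signal.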

Assay [2] concerns the target ETV5 (Homo sapiens, UniProt P41161 1-510). To be noted: protein: recombinant; tags: N-terminal GST; dsDNA, one strand shown. The essentials: as §1
The target of assay [3] is HSF1 (Homo sapiens, UniProt Q00613 1-529). The following applies: protein: recombinant; tags: N-terminal GST; chain copies: 3; dsDNA, one strand shown. An outline of the steps: as §1
Assay [4] deals with T2, SPIC (Homo sapiens, UniProt Q8N5J4 1-248).
T2 sequence: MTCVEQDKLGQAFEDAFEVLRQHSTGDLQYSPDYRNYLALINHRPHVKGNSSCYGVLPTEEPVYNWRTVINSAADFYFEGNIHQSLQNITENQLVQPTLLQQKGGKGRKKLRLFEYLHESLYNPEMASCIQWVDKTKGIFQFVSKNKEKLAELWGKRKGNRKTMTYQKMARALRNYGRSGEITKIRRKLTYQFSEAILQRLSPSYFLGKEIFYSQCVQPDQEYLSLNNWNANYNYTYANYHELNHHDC
The following applies: protein: recombinant; tags: N-terminal GST; dsDNA, one strand shown. The essentials:
as §1

The target in assay [5] is ELF4 (Homo sapiens, UniProt Q99607 1-663). The following applies: protein: recombinant; tags: N-terminal GST; dsDNA, one strand shown. An outline of the steps:
as §1

The target in assay [6] is T3, ELK4 (Homo sapiens, UniProt P28324-2 1-405).
T3 sequence: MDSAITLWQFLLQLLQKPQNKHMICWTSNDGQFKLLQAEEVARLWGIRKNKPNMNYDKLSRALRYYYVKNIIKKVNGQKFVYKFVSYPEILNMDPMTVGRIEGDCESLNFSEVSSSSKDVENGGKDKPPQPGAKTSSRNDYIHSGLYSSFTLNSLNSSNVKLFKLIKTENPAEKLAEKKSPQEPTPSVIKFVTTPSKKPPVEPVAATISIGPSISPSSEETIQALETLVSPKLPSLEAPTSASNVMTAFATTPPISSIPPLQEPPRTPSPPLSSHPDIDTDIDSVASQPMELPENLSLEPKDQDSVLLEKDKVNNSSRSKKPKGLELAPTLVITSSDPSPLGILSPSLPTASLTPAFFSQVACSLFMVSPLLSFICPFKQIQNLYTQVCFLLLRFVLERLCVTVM
To be noted: protein: recombinant; tags: N-terminal GST; dsDNA, one strand shown. An outline of the steps:
as §1

Assay [7] addresses T4, ETV2 (Homo sapiens, UniProt O00321 1-342).
T4 sequence: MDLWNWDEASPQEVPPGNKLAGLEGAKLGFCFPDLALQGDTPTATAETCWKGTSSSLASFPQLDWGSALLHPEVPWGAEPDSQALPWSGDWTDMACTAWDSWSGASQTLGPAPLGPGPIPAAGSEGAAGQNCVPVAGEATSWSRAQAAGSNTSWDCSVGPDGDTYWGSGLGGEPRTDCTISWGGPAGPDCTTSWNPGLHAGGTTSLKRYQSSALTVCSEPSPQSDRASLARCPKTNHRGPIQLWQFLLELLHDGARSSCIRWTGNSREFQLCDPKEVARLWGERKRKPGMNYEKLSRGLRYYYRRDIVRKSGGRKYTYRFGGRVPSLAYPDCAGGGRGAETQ
The following applies: protein: recombinant; tags: N-terminal GST; dsDNA, one strand shown. The essentials:
as §1

Assay [8] concerns the target T5, ELF3 (Homo sapiens, UniProt P78545 1-371).
T5 sequence: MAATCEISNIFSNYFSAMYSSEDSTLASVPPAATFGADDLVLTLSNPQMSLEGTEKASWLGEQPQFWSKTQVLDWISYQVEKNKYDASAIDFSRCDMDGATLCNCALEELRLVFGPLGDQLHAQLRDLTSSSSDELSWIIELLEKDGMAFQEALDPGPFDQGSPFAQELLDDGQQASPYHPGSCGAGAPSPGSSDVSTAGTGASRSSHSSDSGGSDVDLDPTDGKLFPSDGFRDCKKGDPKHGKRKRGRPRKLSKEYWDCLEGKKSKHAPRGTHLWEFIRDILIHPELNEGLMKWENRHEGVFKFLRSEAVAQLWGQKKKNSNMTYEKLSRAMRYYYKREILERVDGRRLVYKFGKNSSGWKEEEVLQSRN
The following applies: protein: recombinant; tags: N-terminal GST; dsDNA, one strand shown. An outline of the steps: as §1

The target of assay [9] is CRX (Homo sapiens, UniProt O43186 1-299). The following applies: protein: recombinant; tags: N-terminal GST; dsDNA, one strand shown. The essentials:
as §1

For assay [10], the target named is ETV1 (Homo sapiens, UniProt P50549 1-477). The following applies: protein: recombinant; tags: N-terminal GST; dsDNA, one strand shown. An outline of the steps: as §1
The target in assay [11] is T6, ERF (Homo sapiens, UniProt P50548 1-548).
T6 sequence: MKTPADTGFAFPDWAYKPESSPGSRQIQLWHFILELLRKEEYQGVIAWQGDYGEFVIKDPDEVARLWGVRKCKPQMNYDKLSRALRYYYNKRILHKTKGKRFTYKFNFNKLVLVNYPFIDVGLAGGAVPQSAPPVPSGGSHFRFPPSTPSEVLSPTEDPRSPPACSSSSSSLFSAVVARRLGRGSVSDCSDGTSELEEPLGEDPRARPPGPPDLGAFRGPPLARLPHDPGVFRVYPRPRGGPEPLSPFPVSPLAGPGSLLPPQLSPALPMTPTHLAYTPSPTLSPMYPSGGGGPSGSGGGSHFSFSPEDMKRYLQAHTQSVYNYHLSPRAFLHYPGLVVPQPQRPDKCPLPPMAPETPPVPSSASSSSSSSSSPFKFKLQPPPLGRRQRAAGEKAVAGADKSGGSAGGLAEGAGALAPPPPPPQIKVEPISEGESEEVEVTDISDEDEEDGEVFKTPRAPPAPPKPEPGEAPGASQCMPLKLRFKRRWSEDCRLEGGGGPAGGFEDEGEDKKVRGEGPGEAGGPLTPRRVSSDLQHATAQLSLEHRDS
The following applies: protein: recombinant; tags: N-terminal GST; dsDNA, one strand shown. The essentials: as §1

Assay [12] has as its target T7, ETV3L (Homo sapiens, UniProt Q6ZN32 1-361).
T7 sequence: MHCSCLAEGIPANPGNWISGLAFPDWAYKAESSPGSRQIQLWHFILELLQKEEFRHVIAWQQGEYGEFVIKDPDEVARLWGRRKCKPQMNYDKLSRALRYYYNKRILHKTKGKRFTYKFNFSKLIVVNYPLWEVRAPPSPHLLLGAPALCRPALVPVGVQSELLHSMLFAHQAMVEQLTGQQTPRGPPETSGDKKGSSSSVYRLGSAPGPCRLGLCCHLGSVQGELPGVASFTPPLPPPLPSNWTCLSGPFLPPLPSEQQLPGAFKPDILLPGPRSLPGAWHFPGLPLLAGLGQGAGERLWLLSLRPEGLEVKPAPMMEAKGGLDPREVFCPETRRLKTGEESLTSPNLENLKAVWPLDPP
To be noted: protein: recombinant; tags: N-terminal GST; dsDNA, one strand shown. The essentials: as §1

The target of assay [13] is T8, ETS2 (Homo sapiens, UniProt P15036 1-469).
T8 sequence: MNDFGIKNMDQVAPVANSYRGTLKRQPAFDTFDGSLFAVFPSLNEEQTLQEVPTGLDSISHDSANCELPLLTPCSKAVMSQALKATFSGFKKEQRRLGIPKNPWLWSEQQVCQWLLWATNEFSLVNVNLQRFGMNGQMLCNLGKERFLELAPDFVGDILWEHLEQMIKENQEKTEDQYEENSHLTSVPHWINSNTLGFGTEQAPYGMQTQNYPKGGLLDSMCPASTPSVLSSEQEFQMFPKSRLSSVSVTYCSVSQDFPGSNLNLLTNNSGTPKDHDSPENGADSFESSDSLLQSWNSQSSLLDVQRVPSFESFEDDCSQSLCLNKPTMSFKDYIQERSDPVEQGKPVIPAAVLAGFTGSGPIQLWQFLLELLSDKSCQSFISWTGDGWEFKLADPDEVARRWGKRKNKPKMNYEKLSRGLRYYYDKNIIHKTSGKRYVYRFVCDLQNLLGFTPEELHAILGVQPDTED
The following applies: protein: recombinant; tags: N-terminal GST; dsDNA, one strand shown. An outline of the steps:
as §1

For assay [14], the target named is T9, SPDEF (Homo sapiens, UniProt O95238 1-335).
T9 sequence: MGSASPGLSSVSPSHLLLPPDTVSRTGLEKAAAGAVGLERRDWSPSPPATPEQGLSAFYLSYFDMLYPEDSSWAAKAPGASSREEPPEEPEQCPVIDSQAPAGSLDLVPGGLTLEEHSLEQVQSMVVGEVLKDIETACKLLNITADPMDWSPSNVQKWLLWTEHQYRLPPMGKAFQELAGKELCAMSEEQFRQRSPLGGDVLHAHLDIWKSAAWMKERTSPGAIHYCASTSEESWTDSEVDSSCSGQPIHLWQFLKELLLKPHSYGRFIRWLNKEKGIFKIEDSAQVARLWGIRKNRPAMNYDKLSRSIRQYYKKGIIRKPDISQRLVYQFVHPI
The following applies: protein: recombinant; tags: N-terminal GST; dsDNA, one strand shown. The essentials: as §1

Assay [15] addresses T10, ETV7 (Homo sapiens, UniProt Q9Y603 1-341).
T10 sequence: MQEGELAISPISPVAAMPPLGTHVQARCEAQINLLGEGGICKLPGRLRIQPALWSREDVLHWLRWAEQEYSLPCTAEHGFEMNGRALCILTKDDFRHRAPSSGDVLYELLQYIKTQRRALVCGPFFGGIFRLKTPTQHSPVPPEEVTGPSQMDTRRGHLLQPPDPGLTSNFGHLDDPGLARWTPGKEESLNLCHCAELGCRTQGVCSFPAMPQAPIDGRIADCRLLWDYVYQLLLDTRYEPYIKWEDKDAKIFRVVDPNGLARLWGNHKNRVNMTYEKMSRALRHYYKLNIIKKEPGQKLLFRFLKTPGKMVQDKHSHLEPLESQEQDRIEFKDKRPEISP
To be noted: protein: recombinant; tags: N-terminal GST; dsDNA, one strand shown. The essentials:
as §1

For assay [16], the target named is T11, ELF5 (Homo sapiens, UniProt Q9UKW6-2 1-255).
T11 sequence: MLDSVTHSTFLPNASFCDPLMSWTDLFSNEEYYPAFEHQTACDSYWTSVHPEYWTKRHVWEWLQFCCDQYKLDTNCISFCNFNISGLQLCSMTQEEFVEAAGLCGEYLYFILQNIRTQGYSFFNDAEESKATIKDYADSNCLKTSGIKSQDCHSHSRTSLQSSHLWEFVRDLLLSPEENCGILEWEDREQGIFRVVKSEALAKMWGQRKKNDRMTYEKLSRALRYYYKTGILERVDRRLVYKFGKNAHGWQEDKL
To be noted: protein: recombinant; tags: N-terminal GST; dsDNA, one strand shown. The essentials:
as §1

The target of assay [17] is T12, ETV3 (Homo sapiens, UniProt P41162-2 1-143).
T12 sequence: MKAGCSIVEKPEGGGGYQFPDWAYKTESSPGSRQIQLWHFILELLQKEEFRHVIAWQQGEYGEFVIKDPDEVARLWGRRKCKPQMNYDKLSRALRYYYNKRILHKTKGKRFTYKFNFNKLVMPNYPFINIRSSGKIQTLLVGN
The following applies: protein: recombinant; tags: N-terminal GST; dsDNA, one strand shown. The essentials: as §1

For assay [18], the target named is ETV6 (Homo sapiens, UniProt P41212 1-452). To be noted: protein: recombinant; tags: N-terminal GST; dsDNA, one strand shown. An outline of the steps: as §1
ETV6, sequence (P41212 whole entry): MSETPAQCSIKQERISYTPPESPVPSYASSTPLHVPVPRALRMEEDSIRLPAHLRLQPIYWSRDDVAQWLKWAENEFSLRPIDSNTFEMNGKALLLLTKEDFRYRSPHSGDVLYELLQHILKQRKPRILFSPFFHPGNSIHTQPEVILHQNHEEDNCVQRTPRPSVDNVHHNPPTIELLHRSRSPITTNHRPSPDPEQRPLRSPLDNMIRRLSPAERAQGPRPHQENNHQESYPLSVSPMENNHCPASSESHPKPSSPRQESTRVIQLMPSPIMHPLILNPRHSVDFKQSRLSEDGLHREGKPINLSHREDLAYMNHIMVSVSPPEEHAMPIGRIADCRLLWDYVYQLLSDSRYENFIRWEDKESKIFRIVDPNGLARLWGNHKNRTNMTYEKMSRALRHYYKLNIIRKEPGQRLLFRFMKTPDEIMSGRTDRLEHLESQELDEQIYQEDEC

HSF1, sequence (Q00613 whole entry): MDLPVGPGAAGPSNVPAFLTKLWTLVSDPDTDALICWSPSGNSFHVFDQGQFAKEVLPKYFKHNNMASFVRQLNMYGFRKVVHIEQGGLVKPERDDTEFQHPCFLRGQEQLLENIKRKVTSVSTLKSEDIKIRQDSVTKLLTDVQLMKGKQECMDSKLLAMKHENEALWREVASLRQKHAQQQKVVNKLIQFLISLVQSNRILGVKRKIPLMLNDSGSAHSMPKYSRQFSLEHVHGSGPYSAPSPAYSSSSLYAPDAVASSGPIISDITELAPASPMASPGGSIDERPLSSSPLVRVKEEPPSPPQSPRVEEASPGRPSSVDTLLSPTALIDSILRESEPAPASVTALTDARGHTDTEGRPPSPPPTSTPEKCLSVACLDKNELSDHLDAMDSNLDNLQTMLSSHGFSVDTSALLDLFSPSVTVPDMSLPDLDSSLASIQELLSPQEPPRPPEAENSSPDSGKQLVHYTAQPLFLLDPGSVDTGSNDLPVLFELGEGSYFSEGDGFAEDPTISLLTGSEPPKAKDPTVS
ETV5, sequence (P41161 whole entry): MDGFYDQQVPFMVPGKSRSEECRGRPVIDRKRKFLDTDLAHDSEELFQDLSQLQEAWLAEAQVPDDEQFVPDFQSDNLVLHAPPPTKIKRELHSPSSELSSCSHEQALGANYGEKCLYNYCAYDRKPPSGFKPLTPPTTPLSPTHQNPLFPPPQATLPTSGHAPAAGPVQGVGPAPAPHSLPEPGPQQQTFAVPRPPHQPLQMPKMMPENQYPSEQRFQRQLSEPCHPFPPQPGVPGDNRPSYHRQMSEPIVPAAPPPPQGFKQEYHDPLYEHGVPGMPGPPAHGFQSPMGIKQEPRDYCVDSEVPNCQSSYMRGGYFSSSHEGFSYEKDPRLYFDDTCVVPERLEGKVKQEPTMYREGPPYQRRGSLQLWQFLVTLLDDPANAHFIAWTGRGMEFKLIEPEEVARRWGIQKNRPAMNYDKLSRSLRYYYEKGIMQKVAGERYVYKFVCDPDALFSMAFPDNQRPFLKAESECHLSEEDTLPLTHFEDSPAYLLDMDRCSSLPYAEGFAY
ELF4, sequence (Q99607 whole entry): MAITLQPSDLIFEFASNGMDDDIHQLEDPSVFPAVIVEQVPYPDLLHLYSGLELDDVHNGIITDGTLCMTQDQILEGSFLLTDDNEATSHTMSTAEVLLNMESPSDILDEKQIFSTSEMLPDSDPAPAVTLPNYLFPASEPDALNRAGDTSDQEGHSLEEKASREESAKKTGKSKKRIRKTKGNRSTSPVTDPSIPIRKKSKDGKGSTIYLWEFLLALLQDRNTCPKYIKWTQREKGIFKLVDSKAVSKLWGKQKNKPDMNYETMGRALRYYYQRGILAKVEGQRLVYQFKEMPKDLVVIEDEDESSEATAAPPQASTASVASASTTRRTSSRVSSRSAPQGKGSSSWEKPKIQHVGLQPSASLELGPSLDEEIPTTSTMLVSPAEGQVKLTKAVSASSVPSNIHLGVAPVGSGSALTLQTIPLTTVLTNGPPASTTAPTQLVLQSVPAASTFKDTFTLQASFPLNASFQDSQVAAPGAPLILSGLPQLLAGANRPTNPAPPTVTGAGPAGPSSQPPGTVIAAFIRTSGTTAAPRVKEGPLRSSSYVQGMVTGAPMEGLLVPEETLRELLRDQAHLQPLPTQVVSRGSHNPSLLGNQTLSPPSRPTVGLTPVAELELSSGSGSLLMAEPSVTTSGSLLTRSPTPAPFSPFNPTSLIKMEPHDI
ETV1, sequence (P50549 whole entry): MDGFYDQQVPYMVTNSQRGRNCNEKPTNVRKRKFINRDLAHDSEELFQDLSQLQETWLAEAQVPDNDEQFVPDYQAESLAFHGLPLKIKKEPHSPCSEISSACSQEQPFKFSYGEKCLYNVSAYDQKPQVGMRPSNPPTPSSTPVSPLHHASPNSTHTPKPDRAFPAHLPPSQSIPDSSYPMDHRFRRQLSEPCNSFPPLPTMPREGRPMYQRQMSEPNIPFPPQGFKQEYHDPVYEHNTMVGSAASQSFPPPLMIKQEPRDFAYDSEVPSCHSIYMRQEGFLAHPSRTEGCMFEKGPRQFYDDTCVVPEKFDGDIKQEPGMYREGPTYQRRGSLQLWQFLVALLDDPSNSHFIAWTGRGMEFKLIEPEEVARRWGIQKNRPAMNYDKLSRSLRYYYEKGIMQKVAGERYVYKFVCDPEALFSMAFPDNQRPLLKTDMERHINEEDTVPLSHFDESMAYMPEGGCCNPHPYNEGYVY
CRX, sequence (O43186 whole entry): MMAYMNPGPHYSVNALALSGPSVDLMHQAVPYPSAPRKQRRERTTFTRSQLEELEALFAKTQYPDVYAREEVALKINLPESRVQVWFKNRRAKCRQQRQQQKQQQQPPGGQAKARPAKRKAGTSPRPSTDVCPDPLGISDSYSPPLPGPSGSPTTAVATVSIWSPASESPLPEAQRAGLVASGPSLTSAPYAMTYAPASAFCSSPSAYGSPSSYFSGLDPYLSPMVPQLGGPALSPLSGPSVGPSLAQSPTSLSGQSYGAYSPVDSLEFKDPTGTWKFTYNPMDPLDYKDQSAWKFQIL

With ATTGAT, the binding signal was 1.25 fold enrichment (6-mer frequency, TF over GST control) in assay [1]; 1.2 fold enrichment (6-mer frequency, TF over GST control) in [2]; 1.37 fold enrichment (6-mer frequency, TF over GST control) in [3]; 1.42 fold enrichment (6-mer frequency, TF over GST control) in assay [4]; 1.32 fold enrichment (6-mer frequency, TF over GST control) in assay [5]; 1.38 fold enrichment (6-mer frequency, TF over GST control) in [6]. The binding signal was 1.3 fold enrichment (6-mer frequency, TF over GST control) in assay [7]; 1.22 fold enrichment (6-mer frequency, TF over GST control) in [8]; 1.46 fold enrichment (6-mer frequency, TF over GST control) in [9]; 1.39 fold enrichment (6-mer frequency, TF over GST control) in assay [10]; 1.34 fold enrichment (6-mer frequency, TF over GST control) in assay [11]; 1.31 fold enrichment (6-mer frequency, TF over GST control) in assay [12]. The binding signal in assay [13] is 1.29 fold enrichment (6-mer frequency, TF over GST control); in [14] it was 1.32 fold enrichment (6-mer frequency, TF over GST control); in [15], 1.23 fold enrichment (6-mer frequency, TF over GST control); in assay [16] it was 1.27 fold enrichment (6-mer frequency, TF over GST control); in [17] it was 1.33 fold enrichment (6-mer frequency, TF over GST control); in assay [18], 1.24 fold enrichment (6-mer frequency, TF over GST control).

The values are drawn from PMC7862700, “An all-to-all approach to the identification of sequence-specific readers for epigenetic DNA modifications on cytosine”.
